Bioassay records (PubChem BioAssay)
Hits are enriched below; roughly 3.2% of the tested compounds scored in any of these assays.
Lassa entry inh – inhibitors of Lassa virus binding or cell entry; Lassa virus pseudotype entry inhibition, cell reporter; AID 540256; 300,000 tested, 1.2% active; Potency, µM (highest dose often 37.9 µM), hits mostly inhibitors; calls by dose curve; tested in HEK293 cells; note: nearly all actives have a fitted effect of over 50% in size
FMDV antiviral – foot and mouth disease virus antiviral activity. AID 1159524. Potency, µM (top dose mostly 57.9 µM), most hits filed as inhibitors. FMDV antiviral cell-based qHTS. 410,000 tested, 1.2% active; calls by dose curve; tested in HEK293T cells; note: read-out not given here; nearly all actives have a fitted effect of over 45% in size
Vaccinia Venus – vaccinia inhibition (Venus reporter); Vaccinia virus Venus reporter expression, fluorescence; Potency, µM (highest dose often 36.5 µM), most hits filed as inhibitors; 330,000 tested, 0.46% active; AID 720580; calls by dose curve; tested in A549 cells; note: nearly all actives have a fitted effect of over 30% in size
Vaccinia mCherry – vaccinia inhibition (mCherry reporter); 310,000 tested, 0.63% active; Potency, µM (top dose mostly 36.5 µM), most hits filed as inhibitors; Vaccinia virus mCherry reporter infection, fluorescence; calls by dose curve; tested in A549 cells; note: nearly all actives have a fitted effect of over 35% in size
MARV entry inh – inhibitors of Marburg virus binding or cell entry | Potency, µM (titrated, usually from 37.8 µM), actives largely listed as inhibitors | Marburg virus pseudotyped entry inhibition, cell reporter | 300,000 tested, 1.8% active; calls by dose curve; tested in HEK293 cells
Of the large screens only hits and unclear results are named; the others gave an inactive call.

CC1=NNC(=O)/C1=C\c1cn(-c2ccccc2)nc1-c1ccccc1	Lassa entry inh inconclusive, FMDV antiviral 8.9µM, Vaccinia Venus 10µM, Vaccinia mCherry 10µM, MARV entry inh 4µM
CCCc1nc2ccc(NC(=O)c3cccs3)cc2c(=O)n1Cc1ccc(Cl)cc1	none (no result: Vaccinia Venus, Vaccinia mCherry)
COc1ccc(/C=C2/CCC(CN3CCOCC3)C2=O)cc1 (stereo not given)	Lassa entry inh 12.6µM, FMDV antiviral 17.8µM, MARV entry inh inconclusive
C[C@H]1CC[C@@]2(O[C@H](CCO)C[C@H](O)[C@H]2O)O1	none (no result: Lassa entry inh, MARV entry inh)
CC(=O)OC[C@H]1O[C@H](C#Cc2ccccc2)C=C[C@H]1O	none (no result: Lassa entry inh, FMDV antiviral, Vaccinia Venus, Vaccinia mCherry)
Cc1cccc(NCC(=O)N/N=C/c2cccc(Br)c2)c1	none (no result: Lassa entry inh, Vaccinia Venus, Vaccinia mCherry, MARV entry inh)
C[C@]12C(=O)N(c3ccc(Br)cc3)C(=O)N1[C@H]1c3ccccc3OC[C@@H]1[C@H]2c1ccccc1	none (no result: Lassa entry inh, MARV entry inh)
CN(C(=O)c1ccccc1C(=O)OCC(=O)Nc1ccccc1)c1ccccc1	none (no result: Lassa entry inh, Vaccinia Venus, Vaccinia mCherry, MARV entry inh)
COc1ccc(C2CC(=O)N(Cc3ccc(F)cc3)c3ccccc3S2)cc1OC (stereo not given)	FMDV antiviral 40µM (no result: Lassa entry inh)
Cc1cccc(C(=O)OCN2C(=O)c3ccccc3C2=O)c1[N+](=O)[O-]	none (no result: Lassa entry inh, Vaccinia Venus, Vaccinia mCherry, MARV entry inh)
O=C(c1ccccc1Cc1ccccc1)N1CCN(S(=O)(=O)c2ccccc2Br)CC1	FMDV antiviral inconclusive, Vaccinia mCherry inconclusive, MARV entry inh 13µM
CC(NC(=O)c1cccnc1)c1nnc2n1CCN(Cc1ccc(F)cc1F)CC2 (stereo not given)	none (no result: Lassa entry inh, MARV entry inh)
Cc1cc(C)nc(NN=C(c2ccccc2)c2ccccc2)n1	Lassa entry inh inconclusive, MARV entry inh 10.3µM
C/C(=N\NC(=O)c1cccc(Br)c1)c1ccccn1	Lassa entry inh inconclusive, Vaccinia Venus inconclusive, Vaccinia mCherry inconclusive, MARV entry inh 4.5µM
C#CCOC(=O)c1ccccc1C(=O)n1nnc2ccccc21	FMDV antiviral 22µM (no result: Vaccinia Venus, Vaccinia mCherry)
COC(=O)C(NC(=O)c1ccc(F)cc1)(Nc1ncc(S(=O)(=O)c2ccc([N+](=O)[O-])cc2)s1)C(F)(F)F (stereo not given)	Lassa entry inh inconclusive, FMDV antiviral 12.6µM, Vaccinia Venus inconclusive, Vaccinia mCherry 11.2µM, MARV entry inh inconclusive
Cc1cc[n+](C(C)C(=O)c2ccc(-c3ccccc3)cc2)cc1 (stereo not given)	Lassa entry inh 10µM, FMDV antiviral inconclusive, MARV entry inh inconclusive
Cc1cccc(Nc2nc(N)c([N+](=O)[O-])c(N3CCCC(C)C3)n2)c1 (stereo not given)	Lassa entry inh inconclusive, FMDV antiviral 22.4µM, Vaccinia Venus 10µM, Vaccinia mCherry 12.6µM, MARV entry inh inconclusive
O=c1cc(-c2ccccc2)nc(Sc2ccc([N+](=O)[O-])cc2[N+](=O)[O-])[nH]1	FMDV antiviral 16µM
COc1ccc2oc3cc(C)[n+]([O-])c(-c4ccc(Cl)cc4)c3c2c1	Lassa entry inh inconclusive, FMDV antiviral 35.5µM, MARV entry inh inconclusive
c1ccc2c(c1)CCN(c1ncnc3c1[nH]c1ccccc13)C2	Lassa entry inh inconclusive, FMDV antiviral 11µM, MARV entry inh inconclusive (no result: Vaccinia Venus, Vaccinia mCherry)
CN1CCC(=C2c3ccccc3C=Cc3ccccc32)CC1	Lassa entry inh 8.2µM, FMDV antiviral inconclusive, MARV entry inh 7.08µM
O=C1NN(c2ccccc2)C(=O)/C1=C\c1cccn1-c1ccc(Cl)c([N+](=O)[O-])c1	Lassa entry inh inconclusive, FMDV antiviral inconclusive, MARV entry inh 11µM
Cc1cc(C)c(NC(=O)CNC(=O)COC(=O)C2=COCCO2)c(C)c1	none
O=C(Nc1ccc(N2CCN(C(=O)c3ccccc3)CC2)cc1)c1cc2ccccc2o1	Lassa entry inh 14µM, FMDV antiviral 14µM, Vaccinia Venus inconclusive, MARV entry inh inconclusive (no result: Vaccinia mCherry)
Cc1ccc(C)c(C(=O)Cn2ncc(Cl)c(Cl)c2=O)c1	Lassa entry inh inconclusive, FMDV antiviral 31.6µM, Vaccinia Venus inconclusive, MARV entry inh 10µM
CCN1C(=NCc2ccccc2)N[C@@H](CCc2ccccc2)[C@H](C(=O)OC)[C@H]1C	none (no result: Lassa entry inh, FMDV antiviral, Vaccinia Venus, Vaccinia mCherry)
CCCCCCCCCCCCCCCCn1cc[n+](C)c1	FMDV antiviral 32µM, Vaccinia Venus inconclusive, Vaccinia mCherry inconclusive, MARV entry inh inconclusive
O=C(Nc1ccc(N2CCOCC2)cc1)c1cnsn1	FMDV antiviral 28µM (no result: Lassa entry inh)
Cc1nc2c(nc1C)C(=O)c1ccccc1C2=O	Lassa entry inh inconclusive, FMDV antiviral inconclusive, Vaccinia Venus 4µM, Vaccinia mCherry 3.5µM, MARV entry inh 14µM
CCC(C)NC(=O)c1c(N)n(/N=C/c2ccccn2)c2nc3ccccc3nc12 (stereo not given)	MARV entry inh inconclusive (no result: Vaccinia Venus, Vaccinia mCherry)
CCOC(=O)[C@H]1[C@H]2COc3ccc(Br)cc3[C@H]2N2C(=O)CN(Cc3ccc(Cl)cc3)C(=O)[C@@]12C	Vaccinia Venus inconclusive (no result: Lassa entry inh, MARV entry inh)
NC(=O)[C@H]1CC2(CC(c3cccc(NC(=O)COc4ccc(Cl)cc4)c3)=NO2)CN1C(=O)c1ccc(Cl)cc1 (stereo not given in full)	Vaccinia Venus 11.2µM, Vaccinia mCherry 11.2µM (no result: Lassa entry inh, MARV entry inh)
Cn1c(N)c(C(=O)COC(=O)c2ccccc2C(=O)c2ccccc2)c(=O)n(C)c1=O	none (no result: Lassa entry inh, Vaccinia Venus, Vaccinia mCherry, MARV entry inh)
Cc1cc(-n2c(C)cc(C(=O)CSc3nc(N)cc(=O)[nH]3)c2C)no1	FMDV antiviral inconclusive (no result: Lassa entry inh, MARV entry inh)
CC(C)(C)c1ccc(/C=N/NC(=O)c2ccccn2)cc1	Lassa entry inh inconclusive, MARV entry inh 3.2µM
CCCNC(=O)NCCC12CC3CC(CC(C3)C1)C2	Lassa entry inh 2.5µM
